PubChem BioAssay (Tox21)
Results filed as inconclusive are left out. A call without a number means that no potency is given here. The source made the active and inactive calls. The call rests on the fitted dose curve.

experiment: qHTS assay to identify small molecule antagonists of the estrogen receptor alpha (ER-alpha) signaling pathway using the BG1 cell line (AID 743080); details: BG1Luc4E2 ERE-luciferase antagonist mode, luminescence; series mostly up to 70.3 µM;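 further: BG1 cells stimulated with 17beta-estradiol alongside compound; nearly all actives have a fitted effect of over 25% in size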
Description: National Center for Advancing Translational Sciences [NCATS]
NIH Chemical Genomics Center [NCGC]
U.S. Environmental Protection Agency [EPA]
National Institutes of Environmental Health Sciences [NIEHS]
National Toxicology Program [NTP]
U.S. Food and Drug Administration [FDA]
Estrogen receptor (ER), a nuclear hormone receptor, plays an important role in development, metabolic homeostasis and reproduction. Endocrine disrupting chemicals (EDCs) and their interactions with steroid hormone receptors like ER causes disruption of normal endocrine function. Therefore, it is important to understand the effect of environmental chemicals on the ER signaling pathway. To identify ER antagonists, BG1-Luc-4E2 cell line (provided by Dr. Michael Denison from University of California) has been used to screen the Tox21 10K compound library. BG1Luc4E2 cell line endogenously expresses full-length ER-alpha and is stably transfected with a plasmid containing four estrogen responsive elements (ERE) upstream of a luciferase reporter gene.
Tox21 Assay Protocol Summary:
BG1-Luc-4E2 cells were cultured in phenol red free assay medium containing 10% charcoal stripped FBS for 5 days before the assay was performed. The cells were dispensed at 4,000 cells/4 uL of assay medium per well into white wall/solid-bottom 1536-well plates using a Multidrop Combi (ThermoFisher Scientific, Waltham, MA) dispenser. The assay plates were incubated at a 37C and 5% CO2 for 24 h, and then 23 nL of compounds dissolved in DMSO, positive controls or DMSO only was transferred to the assay plate using a Pintool station (Kalypsys, San Diego, CA), followed by addition of 1 uL of 17beta-estradiol in assay medium using a Flying Reagent Dispenser (Aurora Discovery, San Diego, CA). After the plates were incubated at 37 C and 5% CO2 for 21.5 h, 1 uL of CellTiter-Fluor reagent (Promega, Madison, WI) of measuring cytotoxicity was added using Flying Reagent Dispenser (FRD) to each well. The assay plates were incubated at 37 C and 5% CO2 for additional 30 min and the fluorescence intensity was quantified by a ViewLux plate reader (PerkinElmer, Shelton, CT). For measuring luciferase reporter gene activity, 4 uL of ONE-Glo reagent (Promega) was added to each plate using an FRD and luminescence was quantified by a ViewLux plate reader after 30 min incubation at room temperature.
Potency means the concentration at half of the fitted maximal effect.

For CCOC(=O)c1cncn1C(C)c1ccccc1 (stereo not given), which Potency is on record?
Its Potency is “inactive”.

With CCCC(C)(COC(N)=O)COC(=O)NC(C)C (stereo not given) as the compound, how does the Potency read?
The Potency was “inactive”.

With C1CCNCC1 as the compound, how does the Potency read?
Its Potency is “inactive”.

Which Potency does the source give for CN(C)C(=O)Nc1cccc(OC(=O)NC(C)(C)C)c1 here?
The Potency was “inactive”.

Which Potency does the source give for CC(C)OC(=O)Cc1ccccc1 here?
Its Potency is “inactive”.

For CN[C@@H](C)[C@H](O)c1ccccc1, which Potency is on record?
Its Potency is “inactive”.

With CCC1(C2=NCCN2)Cc2ccccc2O1 (stereo not given) as the compound, how does the Potency read?
The Potency was “inactive”.

Which Potency does the source give for CC(C)(c1ccccc1)c1cc(-n2nc3ccccc3n2)c(O)c(C(C)(C)c2ccccc2)c1 here?
The Potency was “inactive”.

Which Potency does the source give for O=CC=O here?
The Potency was “inactive”.

With CCOP(=O)(O)C(N)=O as the compound, how does the Potency read?
Its Potency is “inactive”.

Which Potency does the source give for Cc1ccc2c(C)cccc2c1 here?
The Potency was “inactive”.

Which Potency does the source give for CCCC1CCCCN1 (stereo not given) here?
Its Potency is “inactive”.

For CCCBr, which Potency is on record?
Its Potency is “inactive”.

With COc1ccc(C(O)(c2cncnc2)C2CC2)cc1 (stereo not given) as the compound, how does the Potency read?
The Potency was “inactive”.

With C[C@H](N)[C@H](O)c1ccc(O)c(O)c1 as the compound, how does the Potency read?
The Potency was “inactive”.

Which Potency does the source give for COc1cc(CC(C)N)c(OC)cc1Br (stereo not given) here?
Its Potency is “inactive”.

With C=C(Cl)Cl as the compound, how does the Potency read?
Its Potency is “inactive”.

For CCCCCCCCCCCCN(C)C, which Potency is on record?
Its Potency is “inactive”.

Which Potency does the source give for NNCCO here?
Its Potency is “inactive”.

With C=CCOCC1CO1 (stereo not given) as the compound, how does the Potency read?
The Potency was “inactive”.

For CC(=O)OC(c1ccccc1)C(Cl)(Cl)Cl (stereo not given), which Potency is on record?
Its Potency is 68.6 µM (active).

With Clc1ccc2ccccc2c1 as the compound, how does the Potency read?
The Potency was “inactive”.

Which Potency does the source give for CCC(C)(C)O here?
The Potency was “inactive”.

For CN1CC[C@]23c4c5ccc(O)c4O[C@H]2[C@@H](O)CC[C@H]3[C@H]1C5, which Potency is on record?
Its Potency is “inactive”.

With CC(C)C1(C)N=C(c2ncccc2C(=O)O)NC1=O (stereo not given) as the compound, how does the Potency read?
Its Potency is “inactive”.

Which Potency does the source give for COC(=O)Cc1ccccc1 here?
Its Potency is “inactive”.

With C[N+]1(CCF)[C@@H]2CC[C@H]1CC(OC(=O)C(O)(c1ccccc1)c1ccccc1)C2 (stereo not given in full) as the compound, how does the Potency read?
Its Potency is “inactive”.

Which Potency does the source give for Nc1c(Br)cc(Br)c2c1C(=O)c1ccccc1C2=O here?
Its Potency is “inactive”.

With Cc1nnc(-c2ccccc2)c(=O)n1N as the compound, how does the Potency read?
Its Potency is “inactive”.

With CCC(C)Cl (stereo not given) as the compound, how does the Potency read?
The Potency was “inactive”.

Which Potency does the source give for CCCCCBr here?
Its Potency is “inactive”.

Which Potency does the source give for NC(=O)CF here?
Its Potency is “inactive”.

Which Potency does the source give for O=C(O)c1cc(I)cc(I)c1I here?
Its Potency is “inactive”.

With O=C(O)C(F)(F)C(F)(F)C(F)(F)C(F)(F)C(F)(F)F as the compound, how does the Potency read?
Its Potency is “inactive”.

Which Potency does the source give for O=C(Cc1ccccc1)OCCc1ccccc1 here?
Its Potency is “inactive”.

Which Potency does the source give for C[N+](C)(C)CC1CO1 (stereo not given) here?
The Potency was “inactive”.

With CCCCCCCCCCCCN=C(N)N as the compound, how does the activity change, negative = inhibition read?
The activity change, negative = inhibition was -30.4% [at 3.79 µM] (inactive).

Which Potency does the source give for O=C([O-])c1ccccn1.O=C([O-])c1ccccn1.O=C([O-])c1ccccn1.[Cr+3] here?
Its Potency is “inactive”.

For O=C(Cl)OCCOCCOC(=O)Cl, which Potency is on record?
The Potency was “inactive”.

With CCC(C)(C)c1ccc(O)c(C(C)(C)CC)c1 as the compound, how does the Potency read?
Its Potency is 61.1 µM (active).
